Screening data deposited in PubChem by National Center for Advancing Translational Sciences (NCATS).
D1 ag: human D1 receptor agonism | P21728 | 1% of 360,000 active | activation, % at 2 µM | AID 504660 | HEK293 T-REx D1 cells, calcium flux, agonist mode; in the data active means activation above about 30%; further: 0% is about no effect
Target sequence (P21728 whole entry, looked up): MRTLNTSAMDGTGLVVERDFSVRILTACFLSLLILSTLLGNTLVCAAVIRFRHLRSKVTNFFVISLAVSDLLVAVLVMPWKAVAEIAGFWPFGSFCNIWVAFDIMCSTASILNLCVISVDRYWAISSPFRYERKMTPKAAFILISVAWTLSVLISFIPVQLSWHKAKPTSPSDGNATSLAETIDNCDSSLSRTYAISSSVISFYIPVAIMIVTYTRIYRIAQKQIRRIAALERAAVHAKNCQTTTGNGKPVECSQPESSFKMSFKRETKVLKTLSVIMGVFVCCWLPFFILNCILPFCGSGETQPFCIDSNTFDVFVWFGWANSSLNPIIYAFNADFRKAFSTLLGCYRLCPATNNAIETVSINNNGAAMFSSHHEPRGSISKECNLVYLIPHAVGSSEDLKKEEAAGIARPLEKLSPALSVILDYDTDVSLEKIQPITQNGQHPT
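Agonism was scored from calcium flux recorded over 180 s (1 read/s) after pintool compound addition, following a 10-cycle baseline. Cells were inducible force-coupled HEK293 TREx D1, plated overnight at 30 C and loaded with no-wash calcium dye.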
D3 ag: agonists of human D3 dopamine receptor; max activation, %; D3R DiscoveRx beta-arrestin cells, luminescence, 90 min; AID 652048; P35462; 0.58% of 410,000 active; in the data active means max activation above about 30%; further: 0% is about no effect
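Cells at 1500/well, incubated overnight, then treated with pinned compounds (dopamine as control) for 90 min at 37 degrees C. DiscoveRx reagent added for 30 - 60 minutes at room temperature; luminescence read.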
D1 PAM: enhances dopamine response at the human D1 receptor; P21728; HEK293 TREx D1 cells, calcium flux, dopamine EC20 potentiation; potentiation, % at 10 µM; 0.036% of 360,000 active; AID 504651; in the data active means potentiation above about 30%; further: 0% is about no effect
D3 antag: blocks the human D3 dopamine receptor; AID 652054; D3R cells, DiscoveRx beta-arrestin luminescence, antagonist mode; hits give low values; 2.5% of 360,000 active; P35462; max response, negative = inhibition, %; in the data active means max response below about -50%; inconclusive means no clear call, values can overlap the other calls; further: on the % scale 0 is the no-effect control and ±100 the full control effect
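Cells plated overnight at 1500 cells/well, then exposed to library compounds with dopamine controls for 90 minutes at 37 degrees C. DiscoveRx reagent added for 30–60 minutes at room temperature; luminescence read, quantitative HTS format.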
D1 antag: blocks dopamine activation of the human D1 receptor; HEK293 TREx D1 cells, calcium flux, dopamine EC80; hits give low values; activity change, negative = inhibition, % at 10 µM; P21728; AID 504652; 3.2% of 360,000 active; in the data active means activity change below about -30%; further: on the % scale 0 is the no-effect control and ±100 the full control effect
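Compound effects on dopamine-evoked calcium signalling were measured in tetracycline-induced HEK293 Trex D1 cells. Dopamine at EC80 followed a 180 s compound pre-read, and fluorescence was tracked kinetically for 180 s more.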
* hit, by the source's call; ? = inconclusive; · = not tested or not shown; ! = not active in a repeat. Most compounds without a hit are left out; they make up all but 6% or so of the library.

SMILES	D1 ag	D3 ag	D1 PAM	D3 antag	D1 antag
CC(C)C(=O)Nc1cccc(C(=O)Nc2nnc(C(F)(F)F)s2)c1	2	-13	-1	·	-7
Cn1c(=O)c2c(nc(OCc3ccc4c(c3)OCO4)n2Cc2ccccc2Cl)n(C)c1=O	1	0	-3	14	3
O=c1c2ccccc2nc(SCCN2CCCCC2)n1CCc1ccccc1	0	-10	1	-56*	11
COc1ccc(/C=C(/NC(=O)c2ccccc2)C(=O)N2CCCCC2)cc1OC	72*	-7	4	-12	0
COc1ccc(-c2c(-c3ccccc3)c(C(=O)C(=O)NCCCN(C)C)n3ccc4cc(OC)c(OC)cc4c23)cc1OC	1	-11	9	?	-47*
Cc1ccc(NC(=O)CSc2nc3nccnc3c(=O)n2CCc2c[nH]c3ccccc23)c(C)c1	0	-2	-5	·	14
CCOc1cc(C#N)c(-n2nnc3c(sc4nc(C)cc(C)c43)c2=O)cc1OCC	0	-10	2	·	-4
Cc1cc(C)n(-c2cc(N3CCN(S(=O)(=O)c4ccc(C)c(C)c4)CC3)ccc2[N+](=O)[O-])n1	·	0	·	21	·
CCOc1ccc(NC(=O)NCCN2CCN(c3ccccc3F)CC2)cc1	4	8	-23	-69*	-61*!
Nc1ccc(-c2cc3ccccc3oc2=O)cc1	6	-8	-3	-29	-19
COc1cccc(C(=O)c2c(N)c(-c3nc(-c4ccccc4)cs3)c3ccccn23)c1	8	8	2	·	-43*
CCOc1ccc(S(=O)(=O)N2CCCCC2)cc1NC(=O)C1COc2ccccc2O1 (configuration not stated)	6	4	-10	9	0
O=C(Nc1sc2c(c1C(=O)O)CCC2)c1ccccc1	-1	-3	5	-52*	-6
Cc1ccc(C)c(N2CCN(C(=O)Cn3c(-c4cccs4)cc4ccccc43)CC2)c1	-1	1	5	·	12
C=C1C(=O)[C@]23C[C@H]1CCC2[C@]1(C)CCC[C@@](C)(C(=O)O)C1C[C@@H]3O (some centres not stated)	·	-13	·	-89*	·
CN1CCN(C2Cc3ccccc3Sc3ccc(Cl)cc32)CC1 (configuration not stated)	7	0	-6	0	-105*
CCCN1C2CCCC1CC(NC(=O)c1ccc(OC)cc1)C2 (configuration not stated)	3	0	-9	-2	-12
COc1ccc(-c2csc(NC(=O)c3ccccc3NS(=O)(=O)c3ccc(F)c(F)c3)n2)cc1	23	24	-10	-13	-49*
CC(=O)c1ccc(N2CCN(S(=O)(=O)c3ccc(-c4cc(C(F)(F)F)on4)s3)CC2)cc1	1	8	-4	·	-31*
Cc1ccc(C)c(N2CCN(S(=O)(=O)c3ccc(C(=O)N(C)C)s3)CC2)c1	0	-15	1	·	5
O=C(CSc1nnnn1-c1ccccc1)CC(=O)Nc1ccc(Cl)cc1	7	0	-5	7	-34*
CC(C)c1nnc(NC(=O)c2nc(S(=O)(=O)Cc3ccccc3F)ncc2Cl)s1	2	-6	-1	-51*	0
O=[N+]([O-])c1ccc(N2CCN(C(=S)NCc3ccc(Cl)cc3)CC2)cc1	6	-3	-4	-53*	-1
COCCNC(=O)CSc1nc2cc3c(cc2c(=O)n1Cc1ccc(C(=O)NCCc2ccc(OC)c(OC)c2)cc1)OCO3	1	6	-1	·	-6
O=C(CNC(=O)C1COc2ccccc2O1)N/N=C\c1cccc(O)c1 (configuration not stated)	0	3	-9	-1	-5
SMILES	D1 ag	D3 ag	D1 PAM	D3 antag	D1 antag
Cc1ccc(F)cc1NC(=O)CCOc1ccccc1	6	9	-7	7	-31*
CCCC(=O)Nc1cc2nn(-c3ccc(OC)cc3)nc2cc1C	0	43*	-1	·	2
Cc1cccc(NC(=O)c2sc3nc4c(c(-c5cccs5)c3c2N)CN(C)CC4)c1	2	-11	-22	-4	-40*
Cc1cccc(C)c1OCC(=O)NC1CC1	-2	-5	-4	-3	-47*
CC(C)(C)c1cc(CN2CCN(CCO)CC2)cc(C(C)(C)C)c1O	5	-33	1	-82*	11
CCn1c(C)c(C(C)=O)c(N2CCCCC2)nc1=S	4	4	-16	-9	-89*
COc1cc(/C=C2\CCc3c2nc2ccccc2c3C(=O)O)cc(OC)c1OC	1	5	-6	0	3
COc1cc(C(=O)OC(COCCC(C)C)CN2CCOCC2)cc(OC)c1OC (configuration not stated)	·	3	·	·	·
C=CCOC(=O)C1=C(C)NC(C)=C(C(=O)OCC=C)C1c1ccco1	3	1	-15	7	-30*
O=C(/C=C/c1ccccc1)Nc1nc(-c2ccncc2)cs1	2	1	-1	13	-6
COC(=O)CC1C(=O)NCCN1C(=S)Nc1cccc(C)c1 (configuration not stated)	3	-2	-4	-6	25
COc1ccc2c(c1)c1c(c(=O)n(Cc3ccccc3)c(=O)n1Cc1ccc(C)cc1)n2C	2	6	-1	·	3
CC(Sc1nc2ccccc2s1)C(=O)c1c(N)n(C)c(=O)n(C)c1=O (configuration not stated)	9	-2	-1	10	-42*
Cc1ccc(NC(=O)[C@@H](C)NC(=O)[C@@H]2Cc3ccccc3CN2)cc1	3	3	14	-6	4
CCn1c(Cc2ccccc2)nnc1SCC(=O)Nc1ccc2c(c1)OCCO2	-4	35*	3	18	4
Cc1cccc(C)c1OCc1nc2c3cnn(-c4cccc(F)c4)c3ncn2n1	2	5	0	·	-8
CC1CCCN(CCCNC(=O)c2ccc(NC(=O)C3=CSCCO3)cc2)C1 (configuration not stated)	3	-13	10	10	-6
O=C(Nc1ccccc1OCc1cc(=O)n2ccccc2n1)c1cccc(Br)c1	-1	-2	-4	·	-10
Clc1cc(Br)ccc1OCCOCCN1CCCC1	17	-18	-12	-81*	-28
CSc1nnc(C)c(/C=C/Nc2ccc(F)cc2F)n1	5	1	-2	3	12
C[C@@H]1CC=C[C@H]2[C@H]1C(=O)N(Cc1ccccc1)[C@H]2c1ccc(-c2ccoc2)cc1F	9	-26	-1	-62*	27
O=C(c1ccccc1)C(CCC(CN1CCOCC1)C(=O)c1ccccc1)CN1CCOCC1 (configuration not stated)	0	-23	-2	-11	4
Cc1cccc2c(=O)cc(CSc3ccccc3NC(=O)C(C)(C)C)[nH]c12	2	-6	4	·	1
COC(=O)c1ccc(OS(=O)(=O)c2ccc(NC(C)=O)cc2)cc1	21	8	-8	12	-35*
C[C@H]1NC(=O)[C@]2(C)[C@@H](c3ccccc3)[C@H]3COc4ccccc4[C@@H]3N2C1=O	·	9	·	4	·
CNCc1ccccc1Sc1cc(O)ccc1O	2	-22	-9	-55*	4
N#Cc1cc2c(nc1SCC(=O)Nc1sc3c(c1C#N)CCC3)CCC2	1	0	-1	16	-42*
CCC1Sc2ccccc2N(CC(=O)NC2CC2)C1=O (configuration not stated)	-1	3	-6	13	-74*
CC(C)C(NC(=O)c1ccccc1F)C(=O)OCC(=O)c1ccc(F)cc1 (configuration not stated)	5	8	-13	4	-32*
